The record followed here is ChEMBL document CHEMBL3988442, “University of Dundee, Small-Polar-MMV Screening Library” (2021).

In this assay the test system is Leishmania donovani. Briefly: Leishmania intramacrophage assay. In kind it is functional, organism-based. Set-up: scale not given: in the data most compounds retested in dose-response had high values.

SMILES strings stand for the structures. Hit rate of the full screen: of about 69,000 compounds, about 1,000 (1.4%) showed an effect of 50% or more. The full list was thinned out, with strong results kept by preference.

Take `COc1cccc(OCC2CCCN(c3cc(C(N)=O)ccn3)C2)c1` (centres undefined): where the note is “30.3 µM, […]”, the “Percent Effect” value is on record as 42.88%.
Turning to `CC(Nc1ncnc2c1CCNC2)c1ccc2c(c1)CCCC2` (centres undefined), the “Percent Effect” value (30.3 µM, […]) stood at 82.26%.
The same measure, in the same setting: in the case of `CC(C)c1noc(-c2ccc(NCC3CCCOC3)nc2)n1` (centres undefined) it was 22.02%; in that of `Cn1cc(-c2nnn3c2COC(CNC(=O)c2cccs2)C3)cn1` (centres undefined), 37.28%.
On to `CCN1CCOCC12CCN(c1cnccn1)CC2.O=C(O)C(F)(F)F`, for which the “Percent Effect” value (30.3 µM, […]) came to 19.49%.
Regarding `CCn1c(N)nc2cc(C(=O)NCCc3ccccc3C)cnc21`, under “30 µM, 30.03 µM”, the “Percent Effect” value came out at 29.75%.
In the case of `CO[C@H]1CN(C(=O)c2ccc(-c3ccccc3)[nH]2)CC[C@H]1N`, under “30.3 µM, […]”, the “Percent Effect” value was 45.29%.
The same measure, in the same setting: the figure for `CCc1c(-c2ccccc2)nc2c(c(C)c(C)n2CCN(C)C)c1N` is 100.7%.
For the compound `Cn1cccc1C(=O)N1CCC(c2nccn2Cc2ccncc2)CC1`, the “Percent Effect” value (30.3 µM, […]) turned out to be 6.64%.
As to `CNC(=O)c1nc(CC(=O)Nc2cccc(C(F)(F)F)c2)no1`, the “Percent Effect” value (30.3 µM, […]) turned out to be -13.79%.
Still for that read-out and setting: in the case of `CSc1nc2cc(C)n(CC(=O)N3CCCC3)c2c(=O)n1CC(C)C` it was 6.672%.
On the same count and under the same terms, the figure for `CN(C(=O)c1ccc(OCC(F)F)nc1)c1ccc2c(c1)CCO2` is 3.527%; for `COc1ccccc1C1(CNc2snc(Cl)c2C#N)CCOCC1` it is -16.98%; for `O=C(CNC(=O)C1CCCC1)NCc1cnn(-c2ccc(F)cc2F)c1` it is -11%.
With `Nc1nccnc1C(=O)N(Cc1ccccc1O)CC1CCCO1` (centres undefined), for the setting “30.3 µM, […]”, the “Percent Effect” value was -0.1848%.
On to `NCc1ccccc1Sc1ccc(O)cc1.O=C(O)/C=C\C(=O)O`, for which, under “30.3 µM, […]”, the “Percent Effect” value turned out to be 18.14%.
On to `Cc1cnn(CCNCC(O)c2cccc(Br)c2)c1` (centres undefined), for which the “Percent Effect” value (30.3 µM, […]) stood at 97.73%.
For the compound `CCS(=O)(=O)N1CCN(Cc2cccnc2)c2nc(C)ccc2C1.O=C(O)C(F)(F)F.O=C(O)C(F)(F)F`, the “Percent Effect” value (30.3 µM, […]) is on record as 32.81%.
As to `CCNC(=O)c1ccnc(N2CCCC(COc3ccccc3C)C2)c1` (centres undefined), where the note is “30.3 µM, […]”, the “Percent Effect” value was found to be 33.05%.
In the case of `Cc1ccc(S(=O)(=O)N2CCN(CCC#N)CC2)s1`, under “30.3 µM, […]”, the “Percent Effect” value is on record as 34.19%.
As to `CNc1cncc(C2CCCN2C(=O)CCn2ccnc2)n1` (centres undefined), under “30.3 µM, […]”, the “Percent Effect” value is given as 1.152%.
For `C[C@@H]1CN(Cc2nc(Cc3ccccc3F)no2)C[C@H](C)O1`, the “Percent Effect” value (30.3 µM, […]) is on record as 14.95%.
`O=C(O)C(F)(F)F.O=S(=O)(c1ccccc1)N1CCC2(CCCN2Cc2cccc(Cl)c2)C1` (centres undefined): where the note is “30.3 µM, […]”, the “Percent Effect” value is listed as 27.63%.
Consider `O=C(O)C(F)(F)F.c1ncn(Cc2cnc3n2CCN(Cc2ccsc2)CC3)n1`, for which, under “30 µM, 30.03 µM”, the “Percent Effect” value is -12.88%.
As for `O=C(O)C(F)(F)F.O=C(c1cccc(Cl)c1)N1CC[C@H]2[C@H]1CCN2CC1CCOCC1`, the “Percent Effect” value (30 µM, 30.03 µM) is on record as 39.19%.
Regarding `Cc1ccc(O)c(CNC2CCc3nc(C(C)C)nn3C2)n1` (centres undefined), the “Percent Effect” value (30 µM, 30.03 µM) is 0.7212%.
On to `NC(=O)C1CCN(S(=O)(=O)c2cnn(-c3ccccc3)c2)CC1`, for which the “Percent Effect” value (30.3 µM, […]) is reported as 68.11%.
As for `Cc1noc(C)c1CN1CCOCC12CCN(c1cnccn1)CC2.O=C(O)C(F)(F)F`, the “Percent Effect” value (30.3 µM, […]) is 60.72%.
With `Cc1nn(-c2ccccn2)c(C)c1[C@@H]1C=C[C@@H](NC(=O)NC(C)C)C1`, the “Percent Effect” value (30.3 µM, […]) amounted to 10.96%.
Consider `CS(=O)(=O)NCc1cn2c(n1)CN(Cc1cccnc1)CC2.O=C(O)C(F)(F)F.O=C(O)C(F)(F)F`, for which the “Percent Effect” value (30.3 µM, […]) was found to be 33.92%.
Same read-out and setting: in the case of `COc1ccc2c(ccn2CC(=O)NC[C@@H]2CCCN3CCCC[C@H]23)c1` it was 29.51%; in that of `COc1cccc(Nc2nc(-c3ccncc3)nc3c2CNCC3)c1.Cl`, 63.42%; in that of `CC(NCc1ccc(OCC(N)=O)cc1)c1ccc(Cl)c(Cl)c1.Cl` (centres undefined), 12.13%.
Same read-out and setting: in the case of `COc1ccc(CN2CCC3(CC2)CN(c2ccccn2)CCO3)cc1.O=C(O)C(F)(F)F.O=C(O)C(F)(F)F` it was -28.76%.
On the same count and under the same terms, the figure for `c1ccc(Oc2cccc(OC34CCCN(CC3)C4)c2)cc1` (centres undefined) is 65.6%; for `Cc1noc2ncc(S(=O)(=O)Nc3cc(CC(C)(C)C)[nH]n3)cc12` it is 32.33%; for `Cc1noc(C)c1-c1cncc(C2CCCN2Cc2cn(C)cn2)n1` (centres undefined) it is 19.34%.
For `CN1CCN(c2nsc(-c3cccnc3)c2C#N)CC1`, for the setting “30.3 µM, […]”, the “Percent Effect” value stood at 11.24%.
Regarding `CC(C)Cc1cc(NC(=O)c2cc(Cl)c[nH]2)n(C)n1`, the “Percent Effect” value (30 µM) was -56.19%.
`N#Cc1cccnc1N1CCCC(CO)(Cc2ccccc2F)C1` (centres undefined): for the setting “30.3 µM, […]”, the “Percent Effect” value turned out to be 2.884%.
Same read-out and setting: the figure for `Nc1cc(N2CCCC(CO)(Cc3ccccc3F)C2)nc(N)n1` (centres undefined) is 94.26%; for `COc1cc(N2CCCC(CO)(Cc3ccccc3F)C2)ncn1` (centres undefined) it is 63.9%.
Consider `OCC1(Cc2ccccc2F)CCCN(c2ccc3ccccc3n2)C1` (centres undefined), for which, where the note is “30.3 µM, […]”, the “Percent Effect” value was determined as 23.98%.
For the compound `CC(=O)c1ccc(N2CCCC(CO)(Cc3ccccc3F)C2)nc1` (centres undefined), the “Percent Effect” value (30.3 µM, […]) is 13.31%.
Turning to `N#Cc1cccc(N2CCCC(CO)(Cc3ccccc3F)C2)n1` (centres undefined), the “Percent Effect” value (30.3 µM, […]) was 29.41%.
For the compound `CC(C)(C)c1cn2nc(N3CCC[C@@H]3CO)sc2n1`, the “Percent Effect” value (30 µM, 30.03 µM) is 20.83%.
Regarding `CN(C)C(=O)N1CCN(C(=O)c2ccc(Cl)c(Cl)c2)C(C)(C)C1`, the “Percent Effect” value (30.3 µM, […]) came out at 36.34%.
With `CCc1nc(N2CCN(CCOC)CC2)c2cnn(C)c2n1`, the “Percent Effect” value (30.3 µM, […]) was determined as 9.143%.
As for `CCNC(=O)CN(CC)C(=O)Cc1csc(C(C)C)n1`, the “Percent Effect” value (30.3 µM, […]) turned out to be 17.83%.
Take `Cc1ncccc1CNCC1COC2(CCCCC2)O1` (centres undefined): the “Percent Effect” value (30.3 µM, […]) was determined as 19.04%.
Take `Cc1nc(NCCCn2cccn2)c2c(n1)c(C)nn2C`: the “Percent Effect” value (30.3 µM, […]) is recorded as -31.03%.
For `O=C(CNC(=O)c1cnc2ccccc2c1O)NCCCn1ccnc1`, the “Percent Effect” value (30.3 µM, […]) stood at 15.36%.
`CN(C)C[C@@H]1CN(C2CCN(c3ccccc3Cl)CC2)C[C@@H]1CO`: the “Percent Effect” value (30.3 µM, […]) is listed as 52.98%.
As for `CN(CCO)C[C@@H]1CN(C2CCN(c3ccccc3Cl)CC2)C[C@@H]1CO`, the “Percent Effect” value (30.3 µM, […]) was 89.6%.
The same measure, in the same setting: in the case of `CN(CCO)C[C@@H]1CN(C(=O)Cc2ccc3ccccc3c2)C[C@@H]1CO` it was -1.562%; in that of `Cc1ccccc1CN1C[C@@H](CN(C)CCO)[C@@H](CO)C1`, 5.953%; in that of `CN(C)C[C@@H]1CN(C(=O)Cc2ccccc2)C[C@@H]1CO`, 22.9%.
Consider `Cc1cc(F)ccc1N1CCC(N2C[C@@H](CN(C)C)[C@@H](CO)C2)CC1`, for which the “Percent Effect” value (30.3 µM, […]) was 95.44%.
On to `CN(C)C[C@@H]1CN(C(=O)c2cc(F)ccc2F)C[C@@H]1CO`, for which, for the setting “30.3 µM, […]”, the “Percent Effect” value was determined as 22.29%.
On the same count and under the same terms, the figure for `CN1CCN(C[C@@H]2CN(C3Cc4ccccc4C3)C[C@@H]2CO)CC1` is 4.168%; for `CN(CCO)C[C@@H]1CN(Cc2ccccc2-c2ccccc2)C[C@@H]1CO` it is 83.9%; for `Cc1cc(F)ccc1N1CCC(N2C[C@@H](C)[C@@](C)(O)C2)CC1` it is 44.3%.
On the same count and under the same terms, in the case of `CN(CCO)C[C@@H]1CN(Cc2ccccc2C#N)C[C@@H]1CO` it was 12.29%.
As to `CN(CCO)C[C@@H]1CN(C(=O)c2c(F)cccc2Cl)C[C@@H]1CO`, where the note is “30 µM, 30.03 µM”, the “Percent Effect” value was found to be 27.13%.
